Potency and affinity values are given separately. Records with an inconclusive call do not appear. Where a call stands in place of a potency, no number is given. Calls of active or inactive are those of the source.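 Rule for the calls: active = signal loss with fitted half-maximal concentration at or below twice the top valid tested dose in every test run; inconclusive = runs disagree, flat 30 to 70% signal loss, or poor fit; inactive = all runs flat, opposite direction, or potency beyond limit.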

A short description of the experiment: HEK293T cytotoxicity, dose response, cytotoxicity control for miR-122 modulator project, cell-based, inhibitor set, cherry-pick, set 2 (AID 720697). To be noted: HEK293T viability, CellTiter-Glo luminescence, 48 h; series mostly up to 26 µM. Background: ATP-based viability assays read luminescence as a measure of living cells.
For `Cc1nn(C)cc1NC(=O)C[C@H]1CC[C@H]2[C@H](COc3ccc(NC(=O)c4cccc(F)c4)cc3C(=O)N2C)O1`, the call was inactive.

Regarding `O=C(Nc1ccc(F)cc1)N1C[C@H]2[C@@H](c3ccccc31)[C@H](CO)N2C(=O)c1ccncc1`, the outcome was inactive.

Regarding `O=C(C1CCCCC1)N1C[C@@H]2[C@H](c3ccccc31)[C@H](CO)N2Cc1ccccc1Cl`, the call was inactive.

As for `CNC(=O)C[C@@H]1CC[C@@H]2[C@@H](COc3ccc(NC(=O)Cc4cccs4)cc3C(=O)N2C)O1`, the outcome was inactive.

Consider `C[C@H](CO)N1C[C@H](C)[C@H](CN(C)S(=O)(=O)c2cccc(F)c2)Oc2ncc(C#CC3CCCCC3)cc2C1=O`, for which the outcome was inactive.

Take `CCNC(=O)C[C@@H]1CC[C@H]2[C@@H](COc3ccc(NC(=O)c4ccc(C(F)(F)F)cc4)cc3C(=O)N2C)O1`: the result was inactive.

Regarding `COCC(=O)NC[C@H]1N[C@H](CO)[C@H]1c1ccc(C2=CCCC2)cc1`, the result was inactive.

Consider `CN(c1ccccc1)S(=O)(=O)c1ccc(C(=O)Nc2cccc(S(=O)(=O)N3CCOCC3)c2)cc1`, for which the call was inactive.

As for `C[C@@H]1CN([C@@H](C)CO)C(=O)c2cc(NC(=O)Nc3cccc4ccccc34)ccc2O[C@@H](C)CCCCO[C@H]1CN(C)CC1CCCCC1`, the call was inactive.

Regarding `C/C=C/c1ccc([C@H]2[C@@H](CO)N(Cc3ccccn3)[C@@H]2CNC(=O)CC)cc1`, the molecule was classed as inactive.

Regarding `COCCNC(=O)C[C@H]1CC[C@@H]2[C@@H](COc3ccc(NS(=O)(=O)c4ccc(Cl)cc4)cc3C(=O)N2C)O1`, the call was inactive.

As for `CNC(=O)C[C@H]1CC[C@@H]2[C@@H](COc3ccc(NC(=O)Nc4ccc(Cl)cc4)cc3C(=O)N2C)O1`, the outcome was inactive.

With `C/C=C/c1ccc2c(c1)O[C@@H](CN(C)CC1CCCC1)[C@H](C)CN([C@@H](C)CO)S2(=O)=O`, the outcome was inactive.

For the molecule `CCNC(=O)Nc1ccc2c(c1)C(=O)N(C)[C@H]1CC[C@H](CC(=O)NCc3ccccc3F)O[C@H]1CO2`, the molecule was classed as inactive.

As to `C=CCNC(=S)NNC(=O)c1cccn(Cc2ccc(Cl)c(Cl)c2)c1=O`, the call was inactive.

For `CN1[C@@H](CO)[C@@H]2c3ccccc3N(C(=O)Nc3cc(F)ccc3F)C[C@@H]21`, the molecule was called inactive.

On to `Cc1ccccc1NCN1C(=O)C2C3C=CC(C3)C2C1=O` (centres undefined), for which the molecule was called inactive.

Regarding `COC(=O)C[C@@H]1CC[C@@H]2[C@@H](COc3ccc(NC(=O)c4cscn4)cc3C(=O)N2C)O1`, the molecule was classed as inactive.

As to `C/C=C/c1ccc([C@H]2[C@@H](CO)N(C(=O)COC)[C@H]2CNC(=O)CC)cc1`, the call was inactive.

For `Cn1c(NC(=O)c2ccco2)c(-c2ccccc2Cl)c(=O)c2ccccc21`, the call was inactive.

Regarding `CN1C(=O)c2cc(NC(=O)c3ccc4c(c3)OCO4)ccc2OC[C@H]2O[C@H](CC(=O)O)CC[C@@H]21`, the call was inactive.

For the molecule `C[C@@H]1CN([C@H](C)CO)S(=O)(=O)c2ccc(C3=CCCC3)cc2O[C@@H]1CN(C)C(=O)Cc1ccncc1`, the call was inactive.

Consider `COCC(=O)N(C[C@@H]1N[C@H](CO)[C@H]1c1ccc(C2=CCCC2)cc1)C(C)C`, for which the result was inactive.

Take `C[C@@H]1CN([C@H](C)CO)S(=O)(=O)c2ccc(C#CC3(O)CCCC3)cc2O[C@@H]1CN(C)C(=O)c1cccnc1`: the outcome was inactive.

Take `COCC(=O)N(C)C[C@H]1Oc2cc(-c3ccccc3F)ccc2S(=O)(=O)N([C@H](C)CO)C[C@H]1C`: the outcome was inactive.

For `C[C@@H]1CN([C@@H](C)CO)C(=O)c2cccc(NC(=O)c3ccc(-c4nccs4)cc3)c2O[C@H]1CN(C)Cc1ccc2c(c1)OCO2`, the call was inactive.

As to `CCC(=O)N1C[C@H]2[C@@H](c3ccccc31)[C@H](CO)N2C(=O)Nc1ccccc1F`, the molecule was called inactive.

`O=C(Nc1ccc(F)cc1)N1C[C@@H]2[C@H](c3ccccc31)[C@H](CO)N2C(=O)Cc1ccccc1`: the call was inactive.

On to `C/C=C/c1ccc([C@@H]2[C@@H](CO)N[C@@H]2CN(C(=O)C2CCCC2)C(C)C)cc1`, for which the molecule was classed as inactive.

On to `COCC(=O)N(C[C@H]1N[C@@H](CO)[C@@H]1c1ccc(C2=CCCC2)cc1)C(C)C`, for which the call was inactive.

As to `C[C@H]1CCCCO[C@H](CN(C)Cc2ccc3c(c2)OCO3)[C@@H](C)CN([C@@H](C)CO)C(=O)c2cc(NC(=O)Nc3cccc4ccccc34)ccc2O1`, the molecule was classed as inactive.

For `CN(C[C@@H]1[C@@H](c2ccccc2)[C@H](CO)N1C(=O)C1CCC1)C(=O)c1ccccn1`, the outcome was inactive.

On to `COCC(=O)N1[C@H](CO)[C@@H](c2ccccc2)[C@H]1CNC(=O)c1ccccn1`, for which the result was inactive.

As to `CC(C)C(=O)Nc1ccc2c(c1)C(=O)N(C)[C@H]1CC[C@H](CC(=O)Nc3cccc(F)c3)O[C@@H]1CO2`, the molecule was called inactive.

Source of the values: PubChem BioAssay AID720697 (Broad Institute, 2013).
